Data on 15 compounds can be found in PubChem BioAssay (NCATS).

Records with an inconclusive call do not appear. Unmarked numbers belong to inactive results. Calls of active or inactive are those of the source. The call rests on the fitted dose curve; in most records, active means well fitted curve in the direction sought with a large enough effect; inconclusive means small, poorly fitted or top-dose-only effect, or another doubt; inactive means no such curve, though single readings can be large; an effect the other way counts as inactive or inconclusive.

Test [1] can be described thus: qHTS of pediatric cancer cell lines to identify multiple opportunities for drug repurposing: Primary screen for BT-12 cells (AID 1347101). Further: nearly all actives have a fitted effect of over 25% in size. Further: potency means the concentration at half of the fitted maximal effect.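 On activity change, negative = cytotoxic: plate controls were DMSO for no effect and bortezomib positive control for full effect.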 In short, it runs like this: (§1)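 Cells (500-1,000/well) rested 5 h, then received compounds for 48 h; metabolically active cells were measured by CellTiter-Glo luminescence. Final concentrations spanned up to 46 µM (MIPE, 11-point) or 0.59 nM-46 µM (NPC, 8-point) in primary screens, 11-point in follow-ups.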

The nature of test [2]: qHTS of pediatric cancer cell lines to identify multiple opportunities for drug repurposing: Primary screen for OHS-50 cells (AID 1347103). Further: nearly all actives have a fitted effect of over 40% in size. Further: potency means the concentration at half of the fitted maximal effect.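 On activity change, negative = cytotoxic: plate controls were DMSO neutral control for no effect and bortezomib positive control for full effect.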 In short, it runs like this: as §1
On the technique in general: Quantitative high-throughput screening tests each substance at several concentrations.

Test [3] can be described thus: qHTS of pediatric cancer cell lines to identify multiple opportunities for drug repurposing: Primary screen for RD cells (AID 1347104). Further: nearly all actives have a fitted effect of over 55% in size. Further: potency means the concentration at half of the fitted maximal effect.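 On activity change, negative = cytotoxic: plate controls were DMSO for no effect and bortezomib for full effect.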 In a few lines: (§2)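 Readout: CellTiter-Glo luminescence, 48 h treatment. Controls DMSO (neutral) and bortezomib 2.3 µM final (positive). Potency and efficacy taken from primary-screen concentration-response curves.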
Test [4] is described as follows: qHTS of pediatric cancer cell lines to identify multiple opportunities for drug repurposing: Primary screen for Rh30 cells (AID 1347107). Further: nearly all actives have a fitted effect of over 75% in size. Further: potency means the concentration at half of the fitted maximal effect. On activity change, negative = cytotoxic: on the % scale 0 is the no-effect control and ±100 the full control effect. In short, it runs like this:
as §1

Test [5] can be described thus: qHTS of pediatric cancer cell lines to identify multiple opportunities for drug repurposing: Primary screen for Rh41 cells (AID 1347108). Further: nearly all actives have a fitted effect of over 70% in size. Further: potency means the concentration at half of the fitted maximal effect.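 On activity change, negative = cytotoxic: luminescence drop marks cytotoxic hits.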 In short, it runs like this: as §2
The nature of test [6]: qHTS of pediatric cancer cell lines to identify multiple opportunities for drug repurposing: Confirmatory screen for BT-12 cells (AID 1347112). Further: nearly all actives have a fitted effect of over 55% in size. Further: potency means the concentration at half of the fitted maximal effect. On activity change, negative = cytotoxic: on the % scale 0 is the no-effect control and ±100 the full control effect. In short, it runs like this:
as §1

The nature of test [7]: qHTS of pediatric cancer cell lines to identify multiple opportunities for drug repurposing: Confirmatory screen for DAOY cells (AID 1347114). Further: nearly all actives have a fitted effect of over 65% in size. Further: potency means the concentration at half of the fitted maximal effect. On activity change, negative = cytotoxic: on the % scale 0 is the no-effect control and ±100 the full control effect. In a few lines:
(§3)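 Viability measured as metabolically active cells via CellTiter-Glo luminescence following 48 hours of compound exposure, 11-point dilutions in confirmatory testing. 500-1,000 cells/well plated 5 hours before dosing; controls were DMSO and 2.3 µM bortezomib.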

A short description of test [8]: qHTS of pediatric cancer cell lines to identify multiple opportunities for drug repurposing: Confirmatory screen for control Hh wild type fibroblast cells (AID 1347121).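 Further: plate controls were DMSO for no effect and bortezomib for full effect; nearly all actives have a fitted effect of over 70% in size.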 In short, it runs like this: as §1
Test [9] is described as follows: qHTS of pediatric cancer cell lines to identify multiple opportunities for drug repurposing: Primary screen for MG 63 (6-TG R) cells (AID 1347105). Further: nearly all actives have a fitted effect of over 50% in size. Further: potency means the concentration at half of the fitted maximal effect. In a few lines:
as §2

Test [10] is described as follows: qHTS of pediatric cancer cell lines to identify multiple opportunities for drug repurposing: Confirmatory screen for NB1643 cells (AID 1347109). Further: nearly all actives have a fitted effect of over 45% in size. Further: potency means the concentration at half of the fitted maximal effect.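 On activity change, negative = cytotoxic: plate controls were DMSO for no effect and bortezomib for full effect.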 In short, it runs like this:
as §1

The nature of test [11]: qHTS of pediatric cancer cell lines to identify multiple opportunities for drug repurposing: Confirmatory screen for A673 cells (AID 1347110).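 Further: potency means the concentration at half of the fitted maximal effect; cells exposed to compound for 48 h before the viability read; nearly all actives have a fitted effect of over 65% in size.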 In short, it runs like this: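 A673 cells seeded at 500-1,000 cells/well, rested 5 h, then dosed; primary MIPE 11-point (0.78 nM to 46 µM), NPC (0.59 nM to 46 µM); confirmatory 11-point. CellTiter-Glo luminescence after 48 h.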
Test [12] in a line: qHTS of pediatric cancer cell lines to identify multiple opportunities for drug repurposing: Confirmatory screen for SK-N-MC cells (AID 1347111).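 Further: potency means the concentration at half of the fitted maximal effect; cells exposed to compound for 48 h before the readout; nearly all actives have a fitted effect of over 70% in size.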 In short, it runs like this:
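Seed 500-1,000 cells/well; rest 5 h at 37 degrees C. Pin-transfer compounds, 11-point titration. Incubate 48 h. Add CellTiter-Glo, 15 min RT, read luminescence.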

Test [13] in a line: qHTS of pediatric cancer cell lines to identify multiple opportunities for drug repurposing: Confirmatory screen for LAN-5 cells (AID 1347113). Further: nearly all actives have a fitted effect of over 65% in size. Further: potency means the concentration at half of the fitted maximal effect. In short, it runs like this: as §1
Test [14] can be described thus: qHTS of pediatric cancer cell lines to identify multiple opportunities for drug repurposing: Confirmatory screen for NB-EBc1 cells (AID 1347115).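 Further: cells exposed to compound for 48 h before the viability read; nearly all actives have a fitted effect of over 45% in size.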 Further: potency means the concentration at half of the fitted maximal effect. On activity change, negative = cytotoxic: on the % scale 0 is the no-effect control and ±100 the full control effect. In short, it runs like this:
as §1

A short description of test [15]: qHTS of pediatric cancer cell lines to identify multiple opportunities for drug repurposing: Confirmatory screen for SJ-GBM2 cells (AID 1347116). Further: nearly all actives have a fitted effect of over 60% in size. Further: potency means the concentration at half of the fitted maximal effect. In a few lines:
as §3

Test [16] is described as follows: qHTS of pediatric cancer cell lines to identify multiple opportunities for drug repurposing: Confirmatory screen for BT-37 cells (AID 1347117). Further: nearly all actives have a fitted effect of over 55% in size. Further: potency means the concentration at half of the fitted maximal effect.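 On activity change, negative = cytotoxic: plate controls were DMSO for no effect and bortezomib for full effect.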 Particulars: BT-37 pediatric cancer cells, viability; activity change, negative = cytotoxic: at 45.9 µM (top of the series). In a few lines: as §1
Test [17] is described as follows: qHTS of pediatric cancer cell lines to identify multiple opportunities for drug repurposing: Confirmatory screen for MG 63 (6-TG R) cells (AID 1347119). Further: nearly all actives have a fitted effect of over 55% in size. In short, it runs like this: as §1
A short description of test [18]: qHTS of pediatric cancer cell lines to identify multiple opportunities for drug repurposing: Confirmatory screen for TC32 cells (AID 1347118).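 Further: potency means the concentration at half of the fitted maximal effect; cells exposed to compound for 48 h before the read; nearly all actives have a fitted effect of over 65% in size.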 In short, it runs like this: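 Luminescent CellTiter-Glo read-out of metabolically active TC32 cells after 48 h compound exposure. Primary: MIPE 11-point, 0.78 nM–46 µM; NPC 8-point, 0.59 nM–46 µM. Confirmatory: 11-point dilutions.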

Test [19] can be described thus: qHTS of pediatric cancer cell lines to identify multiple opportunities for drug repurposing: Primary screen for control Hh wild type fibroblast cells (AID 1347106). In a few lines:
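Viability after 48 h compound treatment at 37C, 500-1,000 cells/well, read as ATP luminescence with CellTiter-Glo. Primary screens used 11-point (MIPE, 0.78 nM-46 µM) or 8-point (NPC, 0.59 nM-46 µM) final concentrations; follow-up screens used 11-point dilutions.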

Test [20] in a line: qHTS of pediatric cancer cell lines to identify multiple opportunities for drug repurposing: Primary screen for Rh18 cells (AID 1347102). Further: nearly all actives have a fitted effect of over 65% in size. In short, it runs like this:
as §1

On to `CCc1cnn2c(NCc3ccc[n+]([O-])c3)cc(N3CCCC[C@@H]3CCO)nc12`, for which the Potency is 0.0432 µM (active) in test [1], 0.0343 µM (active) in [2], 0.0332 µM (active) in test [3] and 0.0743 µM (active) in test [5]. Besides, the Potency result in test [4], in [6], in test [7] and in [8] was “inactive” throughout.

Take `CS[C@H]1SC[C@@H]2C(=O)N(C)[C@H](C(C)C)C(=O)OC[C@H](NC(=O)c3cnc4ccccc4n3)C(=O)N[C@H](C)C(=O)N(C)[C@@H]1C(=O)N(C)[C@H](C(C)C)C(=O)OC[C@H](NC(=O)c1cnc3ccccc3n1)C(=O)N[C@H](C)C(=O)N2C`: the Potency was 0.0054 µM (active) in test [1]; 0.0122 µM (active) in test [2]; 0.003 µM (active) in test [3]; 0.0187 µM (active) in test [9]; 0.0059 µM (active) in test [11]; 13.1 µM (active) in test [12]. Besides, the Potency in test [6] is 0.0093 µM (active); in [7], 0.0147 µM (active). Besides, the Potency result in test [4], in test [10], in [13], in test [14], in [15] and in test [17] was “inactive” in each case. Besides, the Potency result in test [8] was “inactive”. The activity change, negative = cytotoxic in test [16] is 1.7% (active).

Regarding `Nc1ncn([C@@H]2O[C@H](CO)[C@@H](O)[C@@H]2O)c(=O)n1`, the Potency was 5.44 µM (active) in [1]; 15.3 µM (active) in test [2]; 5.9 µM (active) in test [3]; 16.5 µM (active) in test [10]; 5.85 µM (active) in test [11]; 18.5 µM (active) in test [6]. The Potency in [13] is 16.5 µM (active); in [14], 13.1 µM (active); in test [15], 16.5 µM (active); in test [16], 16.5 µM (active); in [18], 4.65 µM (active). Also, the Potency result in [9] was “inactive”.

Consider `O=C(O)C=Cc1ccc(Cn2ccnc2)cc1`, for which the Potency entry in test [1], in test [2], in test [3], in [9], in test [4] and in test [5] was “inactive” in each case.

Regarding `CCOC(=O)N1CCN([N+]([O-])=NOc2ccc([N+](=O)[O-])cc2C#N)CC1`, the Potency in [1] was 3.06 µM (active); in [2], 3.43 µM (active); in [3] it was 4.69 µM (active); in test [10] it was 3.69 µM (active); in [11], 2.61 µM (active); in test [13] it was 4.65 µM (active). The results for the Potency in test [7], in [16] and in test [18] were 2.33 µM (active), 3.29 µM (active) and 2.33 µM (active), respectively. The Potency entry in [4] and in test [8] was “inactive” each time.

For `Cc1ncc(-c2ccnc(Nc3ccc(S(C)(=O)=O)cc3)n2)n1C(C)C`, the Potency in test [1] is 3.85 µM (active); in test [2], 3.85 µM (active); in test [3] it was 6.62 µM (active); in [5], 5.9 µM (active); in [6] it was 3.29 µM (active); in [7], 13.1 µM (active). In addition, the results for the Potency in test [15] and in test [16] were 2.61 µM (active) and 3.29 µM (active), respectively. In addition, the Potency entry in test [19], in [4], in test [17] and in test [8] was “inactive” each time.

Regarding `OC[C@H]1OC(O)C[C@@H](O)[C@H]1O` (stereo partly specified), the Potency result in [1], in [2], in test [3], in test [4] and in [5] was “inactive” in each case.

As to `CCC(C=C[C@@H]1OC(=O)C=C[C@H]1C)=C[C@H](C)CC=CC(C)=C[C@@H](C)C(=O)[C@@H](C)[C@H](O)[C@@H](C)CC(C)=CC(=O)O`, the Potency was 0.0322 µM (active) in [1]; 0.128 µM (active) in [2]; 0.0782 µM (active) in [3]; 0.0247 µM (active) in test [5]; 0.0064 µM (active) in test [12]; 0.0161 µM (active) in test [6]. Moreover, the Potency was 0.0051 µM (active) in test [13], 0.0128 µM (active) in test [7], 0.0057 µM (active) in test [16] and 0.0144 µM (active) in [18]. The activity change, negative = cytotoxic in [4] was -1.27% [at 1.86 µM].

On to `COc1cc([C@@H]2c3cc4c(cc3[C@@H](O[C@@H]3O[C@@H]5CO[C@@H](c6cccs6)O[C@@H]5[C@H](O)[C@@H]3O)[C@H]3COC(=O)[C@H]23)OCO4)cc(OC)c1O`, for which the Potency is 6.11 µM (active) in test [1]; 0.485 µM (active) in [2]; 2.96 µM (active) in [3]; 0.657 µM (active) in test [11]; 3.69 µM (active) in test [6]; 5.22 µM (active) in test [7]. For the same compound, in [16], the Potency is 0.261 µM (active). For the same compound, the Potency entry in [8] is “inactive”.

For the compound `CC(C)Oc1ccc(C(=O)N[C@H](CNC(=O)CN(C)C)Cc2ccc(-c3cn4cccc([C@H](C)O)c4n3)cc2)cc1Cl`, the Potency in test [1] was 1.93 µM (active); in test [2] it was 2.43 µM (active); in [5], 1.18 µM (active).

As to `CCCNS(=O)(=O)Nc1ncnc(OCCOc2ncc(Br)cn2)c1-c1ccc(Br)cc1`, the Potency result in test [20], in [2], in [3], in test [9], in test [19] and in test [4] was “inactive” each time.

Take `CCCCCCCN(CC)CCCC(O)c1ccc(NS(C)(=O)=O)cc1` (stereo unspecified): the Potency entry in test [1], in test [3], in test [9], in test [19], in [4] and in test [5] was “inactive” throughout.

As to `O=C(O)c1ccc(Nc2ncc3c(n2)-c2ccc(Cl)cc2C(c2c(F)cccc2F)=NC3)cc1`, the Potency result in test [1], in test [19], in test [6], in test [13] and in [8] was “inactive” throughout. Besides, the Potency is 29.6 µM (active) in [3]; 23.5 µM (active) in [9]; 18.7 µM (active) in [4]; 10.4 µM (active) in [11]; 4.14 µM (active) in test [12]; 1.47 µM (active) in [18].

Turning to `C[C@H](NCc1ccc(OCc2cccc(F)c2)cc1)C(N)=O`, the Potency in [20] is 20.9 µM (active); in [2], 4.85 µM (active); in test [3], 16.6 µM (active); in [9], 18.7 µM (active); in test [5], 18.7 µM (active).

Turning to `Cc1nc(NC(=O)N2CCC[C@@H]2C(N)=O)sc1-c1ccnc(C(C)(C)C(F)(F)F)c1`, the Potency in [20] is 3.72 µM (active); in test [2], 0.485 µM (active); in [3] it was 0.372 µM (active); in [5] it was 4.18 µM (active); in [11], 16.5 µM (active); in test [12], 5.22 µM (active). Further, the Potency in test [13] was 2.93 µM (active); in test [18], 5.22 µM (active); in test [17], 6.57 µM (active). Moreover, the Potency result in [7] and in [8] was “inactive” each time.
